# Test results taken from the supplement of paper PMC8728848.
# Shown is part of a subset that was picked to be rich in the strongest signals.
# B1: FGF1 (Homo sapiens), P05230 (protein)
# chain: MAEGEITTFTALTEKFNLPPGNYKKPKLLYSNGGHFLRILPDGTVDGTRDRSDQHIQLQLSAESVGEVYIKSTETGQYLAMTDGLLYGSQTPNEECLFLERLEENHYNTYISKHAEKNWFVGLKKNGSCKRGPRTHYGQAILFLPLPASSED
# Experiments:
# Experiment in all cases: glycan array binding signal (z-score within array); higher = stronger binding
# Conditions in all cases: glycan notation: IUPAC condensed, linker removed
# [1] = target: Fuc(a1-2)Gal(b1-3)GlcNAc(b1-2)Man(a1-3)[Fuc(a1-2)Gal(b1-3)GlcNAc(b1-2)Man(a1-6)]Man(b1-4)GlcNAc(b1-4)[Fuc(a1-6)]GlcNAc
# Method in brief: (§1)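 Negative Z-scores can be read as non-binding. The Z-score is calculated within each array and then averaged across arrays of one protein sequence at different concentrations or buffers and across linkers. Arrays, 3228 in all, were curated from the Consortium for Functional Glycomics database and kept only where the protein sequence was available.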
# [2] = target: Fuc(a1-2)Gal(b1-3)[Fuc(a1-4)]GlcNAc(b1-2)Man(a1-3)[Fuc(a1-2)Gal(b1-3)[Fuc(a1-4)]GlcNAc(b1-2)Man(a1-3)]Man(b1-4)GlcNAc(b1-4)GlcNAc
# Method in brief: as §1
# Fuc(a1-2)Gal(b1-4)Glc = target: Fuc(a1-2)Gal(b1-4)Glc
# Method in brief: as §1
# [3] = target: Fuc(a1-2)Gal(b1-4)GlcNAc(b1-3)GalNAc
# Method in brief: as §1
# Fuc(a1-2)Gal6S(b1-4)Glc = target: Fuc(a1-2)Gal6S(b1-4)Glc
# Method in brief: as §1
# [4] = target: Fuc(a1-2)Gal6S(b1-4)Glc6S
# Method in brief: as §1
# [5] = target: Fuc(a1-2)[GalNAc(a1-3)]Gal(b1-4)GlcNAc(b1-3)GalNAc
# Method in brief: as §1
# [6] = target: Fuc(a1-3)[Gal(b1-4)]GlcNAc(b1-6)GalNAc
# Method in brief: as §1
# [7] = target: Fuc(a1-3)[Gal3S(b1-4)]GlcNAc6S
# Method in brief: as §1
# [8] = target: Gal(a1-3)Gal(b1-3)GlcNAc(b1-3)GalNAc
# Method in brief: as §1
# [9] = target: Gal(a1-3)Gal(b1-3)[Fuc(a1-4)]GlcNAc(b1-2)Man(a1-3)[Gal(a1-3)Gal(b1-3)[Fuc(a1-4)]GlcNAc(b1-2)Man(a1-6)]Man(b1-4)GlcNAc(b1-4)GlcNAc
# Method in brief: as §1
# [10] = target: Gal(a1-3)Gal(b1-4)GlcNAc(b1-3)GalNAc
# Method in brief: as §1
# Gal(a1-4)Gal(b1-4)GlcNAc = target: Gal(a1-4)Gal(b1-4)GlcNAc
# Method in brief: as §1
# [11] = target: Gal(a1-4)Gal(b1-4)GlcNAc(b1-3)Gal(b1-4)Glc
# Method in brief: as §1
# [12] = target: Gal(b1-3)[Fuc(a1-4)]GlcNAc(b1-2)Man
# Method in brief: as §1
# [13] = target: Gal(b1-3)[Fuc(a1-4)]GlcNAc(b1-2)Man(a1-3)[Gal(b1-3)[Fuc(a1-4)]GlcNAc(b1-2)Man(a1-6)]Man(b1-4)GlcNAc(b1-4)[Fuc(a1-6)]GlcNAc
# Method in brief: as §1
# [14] = target: Gal(b1-4)GalNAc(a1-3)[Fuc(a1-2)]Gal(b1-4)GlcNAc
# Method in brief: as §1
# Gal(b1-4)GlcNAc = target: Gal(b1-4)GlcNAc
# Method in brief: as §1
# [15] = target: Gal(b1-4)GlcNAc(a1-6)Gal(b1-4)GlcNAc
# Method in brief: as §1
# [16] = target: Gal(b1-4)GlcNAc(b1-3)Gal(b1-4)GlcNAc(b1-3)Gal(b1-4)GlcNAc(b1-2)Man(a1-3)[Gal(b1-4)GlcNAc(b1-3)Gal(b1-4)GlcNAc(b1-3)Gal(b1-4)GlcNAc(b1-2)Man(a1-6)]Man(b1-4)GlcNAc(b1-4)[Fuc(a1-6)]GlcNAc
# Method in brief: as §1
# [17] = target: Gal(b1-4)GlcNAc(b1-3)Gal(b1-4)GlcNAc(b1-3)Gal(b1-4)GlcNAc(b1-3)Gal(b1-4)GlcNAc(b1-2)Man(a1-3)[Gal(b1-4)GlcNAc(b1-3)Gal(b1-4)GlcNAc(b1-3)Gal(b1-4)GlcNAc(b1-3)Gal(b1-4)GlcNAc(b1-2)Man(a1-6)]Man(b1-4)GlcNAc(b1-4)[Fuc(a1-6)]GlcNAc
# Method in brief: as §1
# [18] = target: Gal(b1-4)GlcNAc(b1-3)Gal(b1-4)GlcNAc(b1-3)[Gal(b1-4)GlcNAc(b1-3)Gal(b1-4)GlcNAc(b1-6)]GalNAc
# Method in brief: as §1
# [19] = target: Gal3S(b1-3)[Fuc(a1-4)]GlcNAc
# Method in brief: as §1
# Gal3S(b1-4)Glc = target: Gal3S(b1-4)Glc
# Method in brief: as §1
# Gal3S6S(b1-4)GlcNAc6S = target: Gal3S6S(b1-4)GlcNAc6S
# Method in brief: as §1
binder,measurement,setting,value
B1,glycan array binding signal (z-score),[1],0.366
same,glycan array binding signal (z-score),[2],2.84
same,glycan array binding signal (z-score),Fuc(a1-2)Gal(b1-4)Glc,-0.358
same,glycan array binding signal (z-score),[3],1.33
same,glycan array binding signal (z-score),Fuc(a1-2)Gal6S(b1-4)Glc,0.397
same,glycan array binding signal (z-score),[4],0.797
same,glycan array binding signal (z-score),[5],-0.242
same,glycan array binding signal (z-score),[6],1.04
same,glycan array binding signal (z-score),[7],1.09
same,glycan array binding signal (z-score),[8],0.646
same,glycan array binding signal (z-score),[9],3.56
same,glycan array binding signal (z-score),[10],-0.582
same,glycan array binding signal (z-score),Gal(a1-4)Gal(b1-4)GlcNAc,0.333
same,glycan array binding signal (z-score),[11],0.423
same,glycan array binding signal (z-score),[12],3.59
same,glycan array binding signal (z-score),[13],3.02
same,glycan array binding signal (z-score),[14],-0.949
same,glycan array binding signal (z-score),Gal(b1-4)GlcNAc,-0.031
same,glycan array binding signal (z-score),[15],-0.827
same,glycan array binding signal (z-score),[16],2.98
same,glycan array binding signal (z-score),[17],1.05
same,glycan array binding signal (z-score),[18],1.64
same,glycan array binding signal (z-score),[19],3.14
same,glycan array binding signal (z-score),Gal3S(b1-4)Glc,-0.046
same,glycan array binding signal (z-score),Gal3S6S(b1-4)GlcNAc6S,1.04
